Screening results: PubChem BioAssay, National Center for Advancing Translational Sciences (NCATS)
HT1080 IDH1KD tx – toxicity to HT-1080 IDH1 knockdown cells (counter line) | Potency, µM (top dose mostly 46.1 µM), most hits filed as cytotoxic | 360,000 tested, 2% active | AID 686971 | HT-1080 IDH1 knockdown viability, ATP luminescence, 48 h
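CellTiter-Glo luminescence after 48 h compound exposure at 37 degrees C of IDH1-knockdown HT-1080 cells in 5% FBS RPMI. %Activity scaled between DMSO wells and cell-free media wells, with curves fitted and assigned curve classes.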
HT1080NT lethal – kills 2HG-producing HT-1080-NT fibrosarcoma cells. HT-1080-NT fibrosarcoma viability, CellTiter-Glo ATP luminescence, 48 h. Potency, µM (highest dose often 46.1 µM), usual class: cytotoxic. 360,000 tested, 1.6% active;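 note: NT is the 2HG producing partner of a matched IDH1 knockdown line; nearly all actives have a fitted effect of over 55% in size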
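Toxicity toward the 2HG-producing NT line was scored as %Activity, normalised to DMSO and no-cell wells, from CellTiter-Glo luminescence after 48 hours' treatment.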
DT40 TDP1 no CPT – qHTS for Inhibitors of human tyrosyl-DNA phosphodiesterase 1 (TDP1): qHTS in cells in absence of CPT; DT40 Tdp1-/- hTDP1 cells, no CPT, ATP luminescence, 48 h; Potency, µM (doses to about 46.2 µM), usual class: inhibitors; 420,000 tested, 15% active; AID 686978, 2013; note: nearly all actives have a fitted effect of over 55% in size
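No-CPT arm: Tdp1-/-;hTDP1 DT40 cells (400/well) plus compounds, incubated ≥48 hr at 37 °C. Readout CellTiter-Glo luminescence.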
TDP1 cell CPT – DT40-hTDP1 cell growth loss with CPT. 420,000 tested, 12% active. Potency, µM (series often up to 46.2 µM), usual class: inhibitors. chicken DT40 Tdp1-/-;hTDP1 cells + 20 nM CPT, ATP luminescence, 48 h; note: nearly all actives have a fitted effect of over 55% in size
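Chicken DT40 Tdp1-/- cells complemented with human TDP1, 400 cells/well, exposed to compounds plus 20 nM camptothecin for at least 48 h at 37 C; viability read as ATP content by CellTiter-Glo luminescence.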
IL1B secr inh – inhibitors of inflammasome signaling (IL-1 beta secretion). THP-1 LPS/ATP IL-1B secretion, AlphaLISA, 16 h; hits give low values. 360,000 tested, 4.7% active. activity change, % at 57.5 µM. AID 743279; in the data active = activity change below about -50%; inconclusive = mostly about -30% to -49%
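Secreted IL-1B measured by AlphaLISA bead assay after 16 h compound exposure of THP-1 cells; compounds (final up to 57.5 uM) added 1 h before LPS (250 ng/mL) and ATP (1.25 mM) stimulation; lower signal means less secretion.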
Hits are given with their value; - = inactive; ? = inconclusive; . = no result given; [ ] = remark or other dose. An excerpt weighted towards active compounds, which were near 19% of everything screened. Unless noted, calls come from the whole dose curve; as a rule, active = well fitted curve in the direction sought with a large enough effect; inconclusive = small, poorly fitted or top-dose-only effect, or another doubt; inactive = no such curve, though single readings can be large; an effect the other way counts as inactive or inconclusive.

SMILES | HT1080 IDH1KD tx | HT1080NT lethal | DT40 TDP1 no CPT | TDP1 cell CPT | IL1B secr inh
COc1ccc2nc(Cl)cc(Cl)c2c1 | - | - | - | - | -
Cc1ccc(NC(=O)/C=C/c2ccccc2Cl)cc1Cl | . | . | - | - | .
Cc1ccc(-c2nc3c4ccccc4ccn3c2CN2CCCCC2)cc1 | - | - | 23µM | 23µM | -
COc1ccccc1C1CCCN1Cc1nc(-c2ccc(C)s2)oc1C (stereo not given) | ? | - | ? | 18µM | -
CC(CNC(=O)c1cc(COc2c(F)cccc2F)on1)Oc1cccnc1 (stereo not given) | - | - | 15µM | 21µM | -
Cc1ccc(NC(=O)CSc2nc3c(oc4ccccc43)c(=O)n2Cc2ccco2)cc1F | . | . | - | - | .
COc1cccc(-c2nc(SCc3ccc(C)cc3)n3[nH]c(=O)cc3n2)c1 | . | . | 16µM | 18µM | .
C[C@H](NC(=O)C1CC(=O)N(c2ccc3c(c2)OCCO3)C1)C(=O)N1CCCCC1 (stereo not given in full) | - | - | - | - | -
CN(C)C(=O)c1ccc(-c2ccc3ncnc(N4CCNCC4)c3c2)cc1 | . | . | - | - | .
Cc1cc(Cl)ccc1NC(=O)/N=C1/NC(=O)CS1 | - | - | - | - | -
O=P(c1ccccc1)(c1ccccc1)c1nc(-c2ccccc2)oc1N1CCOCC1 | - | - | - | - | -
CN1c2ccsc2C(O)=C(C(=S)Nc2ccccc2)S1(=O)=O | - | - | 23µM | 15µM | -
COCCCNC(=S)N1CCC(C(=O)c2ccc3c(c2)OCCO3)CC1 | - | - | - | ? | -
Cc1ccc(Cl)cc1Nc1nc2ccccc2c2nncn12 | . | . | 23µM | ? | .
CCN(CCCNC(=O)CSc1cc(=O)n(CC)c2ccccc12)c1cccc(C)c1 | . | . | 20.6µM | 20.6µM | .
CCN(c1ccccc1)S(=O)(=O)c1ccc(F)c(C(=O)Nc2ccc(C)cc2)c1 | . | . | 11.6µM | 9.2µM | .
Cc1cccc(N2C(=O)CC(Sc3nc(C)c4c(n3)CCCC4)C2=O)c1 (stereo not given) | 10µM | 7.08µM | - | ? | -
O=[N+]([O-])c1ccc(Cc2ccccn2)cc1 | - | - | - | - | -
O=C(NC(NNc1ccc([N+](=O)[O-])cc1)(C(F)(F)F)C(F)(F)F)c1ccc(F)cc1 | - | - | 18µM | 23µM | -
CC1Cc2cc(S(=O)(=O)NCc3ccccc3Cl)ccc2N1C(=O)C1CCC1 (stereo not given) | . | . | 7.3µM | 15µM | .
CC(NC(=S)Nc1ccc(OC(F)F)c(Cl)c1)C(C)(C)C (stereo not given) | ? | ? | ? | ? | -96
CCOc1cc(CNC(=O)CCCn2c(=O)c3cccn3c3cccnc32)cc(OCC)c1OCC | - | - | 23µM | ? | -
CCOC(=O)c1cnc2ccc(C)cc2c1Nc1ccc(OCc2ccccc2Cl)cc1 | . | . | 23.1µM | ? | .
COc1cc(-c2nc(Cn3nnc(C(=O)Nc4ccc(C)cc4C)c3C)c(C)o2)cc(OC)c1OC | . | . | 20.6µM | ? | .
Cc1ccc(C)c(N2C(=O)CC(Cc3ccc(Cl)cc3)C2=O)c1 (stereo not given) | - | - | ? | - | -
SMILES | HT1080 IDH1KD tx | HT1080NT lethal | DT40 TDP1 no CPT | TDP1 cell CPT | IL1B secr inh
O=C(NCc1ccccc1)C1=C[C@@H](c2ccc3c(c2)OCO3)C[C@@H](OCc2ccc(CO)cc2)O1 | - | - | ? | ? | -
O=C(CCC1N=C2c3ccccc3N=C(SCC(=O)Nc3ccccc3F)N2C1=O)NCc1cccs1 (stereo not given) | . | . | - | - | .
COc1cc(C(=O)OCC(=O)N2CCN(S(=O)(=O)c3ccc(C)cc3C)CC2)c([N+](=O)[O-])cc1OC | - | - | 21µM | ? | -
O=C(NNC(=O)c1ccccc1-n1cccc1)c1cncc(Br)c1 | - | -[9.24 µM] | - | - | -
Cc1ccc(S(=O)(=O)N2CCN(C(=O)COC(=O)/C=C/c3cccc([N+](=O)[O-])c3)CC2)c(C)c1 | - | - | 16µM | 9.2µM | -
COc1ccccc1CN1CC(C(=O)N(C)Cc2[nH]c3ccccc3c2C)CCC1=O (stereo not given) | - | - | ? | ? | -
COc1ccc(CCNC(=O)c2cc(=O)[nH]c3ccc(S(=O)(=O)N4CCCCC4C)cc23)cc1OC (stereo not given) | . | . | - | - | .
CC(C)CC1Nc2ncnc(N3CCCCC3)c2N(Cc2ccccc2)C1=O (stereo not given) | - | ? | 18µM | 26µM | -
CC1=C(C(=O)Nc2cccc(C)c2C)C2(CCCCC2)OC1=O | . | . | - | - | .
O=C(CN1C(=O)CCSc2ccc(S(=O)(=O)N3CCCC3)cc21)Nc1cccc(Cl)c1 | . | . | ? | 23.1µM | .
Cc1ccc(/C=C/C(=O)Nn2cnnc2)cc1 | ? | ? | 15µM | ? | -115
Cc1ccc(CNc2nc3ccccc3c3nc(-c4cccc(C)c4)nn23)cc1 | . | . | - | - | .
COC(=O)/C=C/c1ccc2c(c1)OCO2 | - | - | - | - | -
O=C(CCSc1ccc(F)cc1)NNC(=O)c1ccccc1Cl | - | - | - | - | -
CC(=O)Nc1sc(NC(=O)c2ccco2)nc1-c1cccs1 | - | - | - | - | -
COc1cc(OC)cc(C(=O)N[C@H](C(=O)NC2=NCCS2)C(C)C)c1 | - | - | - | - | -
O=c1cc(-c2ccccc2)n2c(SCc3ccc([N+](=O)[O-])cc3)nnc2[nH]1 | . | . | - | - | .
COc1ccc(-c2nn3c(-c4cccc(C)c4)nnc3s2)cc1OC | - | - | ? | ? | -
COc1ccc(O)c(/C=N/NC(=O)c2ccc(N3CCCC3=O)cc2)c1 | 23µM | ? | 23µM | 13µM | -
COc1ccccc1CNC(=O)CN(c1ccccc1OC)S(C)(=O)=O | . | . | - | - | .
COc1ccc(S(=O)(=O)N2CCC(C(=O)NCCCc3ccccc3)CC2)cc1 | - | - | - | - | -
Nc1ncnc2c1ncn2C1CCCO1 (stereo not given) | - | - | - | - | -
COc1ccc(/C=N/NC(=O)c2[nH]nc3c2CCc2ccccc2-3)cc1OC | ? | - | 2.59µM | 6.51µM | -
Cc1c(C(=O)OCC(=O)N(C)CC(=O)Nc2ccc(F)cc2)oc2ccccc12 | - | - | - | - | -
CCN(CC)CCCn1c2c(c(SCC(=O)N3CCCc4ccccc43)nc1=O)CCC2 | - | ? | - | ? | -
SMILES | HT1080 IDH1KD tx | HT1080NT lethal | DT40 TDP1 no CPT | TDP1 cell CPT | IL1B secr inh
Cc1sc2nc(CSc3ccccc3)nc(N3CCN(C)CC3)c2c1C | ? | ? | 16.4µM | ? | .
CCC(CC)C(=O)Nc1nnc(S(=O)(=O)Nc2ccccc2C)s1 | - | - | - | - | -
Cl/C(=C\n1cncn1)c1ccc(Cl)cc1Cl | . | . | ? | - | .
Cc1c(C(C)C)c(=O)n(-c2ccc(S(=O)(=O)NC3CC3)cc2)n1C | - | - | 10µM | - | -
COc1ccc(C(=O)CC(C(=O)O)c2ccc(OC)c(OC)c2)cc1OC (stereo not given) | - | - | - | - | -
Cc1ccc(-c2ccc(/C=C3\SC(N4CCOCC4)=NC3=O)o2)cc1 | 8.2µM | 9.2µM | 9.2µM | 10.3µM | -95.4
